Reference: the supplement of paper PMC12494721
Counter-ions that a name gives are not always drawn.

Legend:
Details in all cases: incubation time: 27 h, anaerobic, 37 °C;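 for the amine columns active = adjusted P below 0.05 in both replicates with a change the same way and a mean fold change under 0.8 or over 1.25; inactive = the rest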
[1] = tested on: Clostridium sporogenes DSM 1664; experiment: growth (OD595) fold change vs plate DMSO controls (fold change (ratio)); higher = more growth
Summary of the method: (§1)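 Growth is calculated as fold change against the median of the DMSO control wells on each plate. Readings at 595 nm from anaerobic mGAM cultures (96-well, 27 h, 37 °C) were blank-subtracted, background-corrected with 20 µM compound solutions in water, and converted to OD by a calibration factor of 5. Fold changes above 1.5 were recorded as NA, and results are means of 2 biological replicates.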

Escherichia coli IAI1 [2] = experiment: as above
Summary of the method: as §1

[3] = tested on: Klebsiella aerogenes DSM 30053; experiment: as above
Summary of the method: as §1

[4] = tested on: Ruminococcus gnavus DSM 108212; experiment: as above
Summary of the method: as §1

[5] = tested on: Klebsiella aerogenes DSM 30053; experiment: fold change of Histamine concentration vs plate DMSO controls (fold change (ratio)); higher = more amine produced, active = hit call of the paper (significant change in both replicates, either direction)
Summary of the method: (§2)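 Each value is the fold change relative to DMSO-only wells on the same plate. Four gut bacterial strains were grown anaerobically in mGAM at 37 °C for 27 h in 80 µL wells, starting at OD 0.1 before a 1:1 dilution, with compounds at 20 µM final (sweeteners 50 µM). Whole cultures were extracted with cold acetonitrile/methanol containing 0.1% formic acid, centrifuged, and amines were quantified by LC–triple-quadrupole MS (dynamic MRM) against external calibration curves with within-batch drift correction. Values are means of 2 biological replicates.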

[6] = tested on: Clostridium sporogenes DSM 1664; experiment: fold change of Tryptamine concentration vs plate DMSO controls (fold change (ratio)); higher = more amine produced, active = hit call of the paper (significant change in both replicates, either direction)
Summary of the method: as §2

[7] = tested on: Ruminococcus gnavus DSM 108212; experiment: as above
Summary of the method: as §2

Escherichia coli IAI1 [8] = experiment: fold change of Putrescine concentration vs plate DMSO controls (fold change (ratio)); higher = more amine produced, active = hit call of the paper (significant change in both replicates, either direction)
Summary of the method: as §2

[9] = tested on: Klebsiella aerogenes DSM 30053; experiment: as above
Summary of the method: as §2

Escherichia coli IAI1 [10] = experiment: fold change of Cadaverine concentration vs plate DMSO controls (fold change (ratio)); higher = more amine produced, active = hit call of the paper (significant change in both replicates, either direction)
Summary of the method: as §2

[11] = tested on: Klebsiella aerogenes DSM 30053; experiment: as above
Summary of the method: as §2

[12] = tested on: Ruminococcus gnavus DSM 108212; experiment: fold change of 2-Phenylethylamine concentration vs plate DMSO controls (fold change (ratio)); higher = more amine produced, active = hit call of the paper (significant change in both replicates, either direction)
Summary of the method: as §2

Compound	growth [1]	growth (Escherichia coli IAI1 [2])	growth [3]	growth [4]	fold change of Histamine concentration [5]	fold change of Tryptamine concentration [6]	fold change of Tryptamine concentration [7]	fold change of Putrescine concentration (Escherichia coli IAI1 [8])	fold change of Putrescine concentration [9]	fold change of Cadaverine concentration (Escherichia coli IAI1 [10])	fold change of Cadaverine concentration [11]	fold change of 2-Phenylethylamine concentration [12]
O=C1OC(c2ccc(O)cc2)(c2ccc(O)cc2)c2ccccc21 [Phenolphthalein] (20 µM)	1.03	0.983	0.993	0.964	1 (inactive)	0.974 (inactive)	1 (inactive)	0.991 (inactive)	0.977 (inactive)	0.965 (inactive)	1.02 (inactive)	0.986 (inactive)
CNCCC=C1c2ccccc2C=Cc2ccccc21 [Norcyclobenzaprine] (20 µM)	1.1	1.02	1.01	1.09	0.997 (inactive)	0.985 (inactive)	0.939 (inactive)	1 (inactive)	0.993 (inactive)	1.02 (inactive)	0.994 (inactive)	0.935 (inactive)
OCCN1CCN(CCCN2c3ccccc3Sc3ccc(Cl)cc32)CC1 [Perphenazine] (20 µM)	1.05	0.856	0.838	0.94	1.07 (inactive)	0.999 (inactive)	0.897 (inactive)	1.02 (inactive)	1.02 (inactive)	1.01 (inactive)	0.999 (inactive)	0.892 (inactive)
O=C(CCCN1CC=C(n2c(=O)[nH]c3ccccc32)CC1)c1ccc(F)cc1 [Droperidol] (20 µM)	1.02	0.959	1.02	0.835	0.994 (inactive)	0.988 (inactive)	0.963 (inactive)	0.977 (inactive)	1.02 (inactive)	1.03 (inactive)	1 (inactive)	0.956 (inactive)
CC[N+](C)(C)c1cccc(O)c1 [Edrophonium chloride] (20 µM)	1.07	1.06	1.01	1.17	1.07 (inactive)	0.998 (inactive)	1.14 (inactive)	1.01 (inactive)	1.03 (inactive)	0.919 (inactive)	1 (inactive)	1.11 (inactive)
C[C@]12CCC(=O)C=C1C=C[C@@H]1[C@@H]2CC[C@@]2(C)[C@H]1CC[C@@]21CCC(=O)O1 [Canrenone] (20 µM)	1.01	1.03	1.01	1.03	0.908 (inactive)	1 (inactive)	1.12 (inactive)	0.86 (inactive)	0.967 (inactive)	0.878 (inactive)	1.02 (inactive)	1.14 (inactive)
CNCC(O)c1ccc(O)c(O)c1 (centres undefined) [Racepinephrine hydrochloride] (20 µM)	1.15	1.07	1.27	1.24	0.938 (inactive)	1.05 (inactive)	1.05 (inactive)	1.01 (inactive)	1.02 (inactive)	0.94 (inactive)	1.03 (inactive)	1.05 (inactive)
CC(=O)[C@H]1CC[C@H]2[C@@H]3CC=C4C[C@@H](O)CC[C@]4(C)[C@H]3CC[C@]12C [Pregnenolone] (20 µM)	1.1	1.07	1	0.993	1.06 (inactive)	1.04 (inactive)	0.998 (inactive)	1.03 (inactive)	1.02 (inactive)	0.968 (inactive)	0.994 (inactive)	1 (inactive)
C=CCSCC1Nc2cc(Cl)c(S(N)(=O)=O)cc2S(=O)(=O)N1 (centres undefined) [Althiazide] (20 µM)	1.06	1.11	1.01	1.02	0.981 (inactive)	1.03 (inactive)	1.24 (inactive)	1.21 (inactive)	1.03 (inactive)	1.06 (inactive)	1.12 (inactive)	1.66 (active)
CN(C)CCC(c1ccc(Br)cc1)c1ccccn1 (centres undefined) [Brompheniramine maleate] (20 µM)	0.959	1.17	1.07	1.17	0.891 (inactive)	1.2 (inactive)	1.1 (inactive)	0.981 (inactive)	0.943 (inactive)	1.2 (inactive)	1.03 (inactive)	1.14 (inactive)
Nc1ccc(C(=O)NCC(=O)O)cc1 [Aminohippuric acid] (20 µM)	0.256	0.163	0	0.295	0.944 (inactive)	0.982 (inactive)	1.03 (inactive)	1.04 (inactive)	1.01 (inactive)	0.988 (inactive)	1.01 (inactive)	1.03 (inactive)
CC(C)(C)NCC(O)COc1cccc2c1CCC(=O)N2 (centres undefined) [Carteolol hydrochloride] (20 µM)	0.96	1.01	0.997	0.895	0.987 (inactive)	0.985 (inactive)	1.01 (inactive)	1.01 (inactive)	0.982 (inactive)	1 (inactive)	0.996 (inactive)	0.982 (inactive)
